Hits are enriched below; roughly 19% of the tested compounds scored in any of these assays.
IL-1B inflam inh: inhibitors of inflammasome signaling (IL-1 beta secretion) | THP-1 LPS/ATP IL-1B secretion, AlphaLISA, 16 h; stronger effect = lower value | activity change, % at 57.5 µM | 360,000 tested, 4.7% active | AID 743279; in the data active = activity change below about -50%; inconclusive = mostly about -30% to -49%
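THP-1 cells pretreated 1 hr with compounds (up to 57.5 uM final), then stimulated with LPS (250 ng/mL final) plus ATP (1.25 mM final); secreted IL-1B measured by AlphaLISA after 16 hr, decreased signal indicating inhibition.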
ELG1 DNA repair: ELG1-dependent DNA repair inhibition | HEK293T ELG1-luciferase reporter, luminescence, 16 h; DNA damage induced by 5-fluorouridine | Potency, µM (top dose mostly 46.1 µM), for inactives: at the highest dose activity change, negative = inhibition, usual class: inhibitors | 330,000 tested, 2.3% active | AID 504467; note: potency is the fitted concentration of half-maximal effect; nearly all actives have a fitted effect of over 55% in size
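HEK293T cells expressing luciferase-tagged ELG1 (2,000/well) received 5-Fluorouridine plus compound or DMSO for 16 hr at 37 °C. Luciferase was read by ONE-Glo luminescence after 30 min at room temperature.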
TDP1 cell CPT: DT40-hTDP1 cell growth loss with CPT. Potency, µM (titrated, usually from 46.2 µM), for inactives: at the highest dose activity change, negative = growth inhibition, actives largely listed as inhibitors. chicken DT40 Tdp1-/-;hTDP1 cells + 20 nM CPT, ATP luminescence, 48 h. 420,000 tested, 12% active; note: potency is the fitted concentration of half-maximal effect; nearly all actives have a fitted effect of over 55% in size
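Cell growth measured by CellTiter-Glo luminescence after a minimum 48 h, 37 C compound exposure with 20 nM CPT in Tdp1-knockout DT40 cells stably expressing hTDP1, seeded 400/well; qHTS titration format.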
TDP1 block: blocks human tyrosyl-DNA phosphodiesterase 1. AID 485290. 350,000 tested, 0.28% active. Potency, µM (highest dose often 130 µM), for inactives: top-dose activity change, negative = inhibition, usual class: inhibitors. recombinant TDP1, AlphaScreen DNA substrate cleavage. Q9NUW8; note: potency is the fitted concentration of half-maximal effect; nearly all actives have a fitted effect of over 40% in size
Target sequence (Q9NUW8 whole entry, looked up): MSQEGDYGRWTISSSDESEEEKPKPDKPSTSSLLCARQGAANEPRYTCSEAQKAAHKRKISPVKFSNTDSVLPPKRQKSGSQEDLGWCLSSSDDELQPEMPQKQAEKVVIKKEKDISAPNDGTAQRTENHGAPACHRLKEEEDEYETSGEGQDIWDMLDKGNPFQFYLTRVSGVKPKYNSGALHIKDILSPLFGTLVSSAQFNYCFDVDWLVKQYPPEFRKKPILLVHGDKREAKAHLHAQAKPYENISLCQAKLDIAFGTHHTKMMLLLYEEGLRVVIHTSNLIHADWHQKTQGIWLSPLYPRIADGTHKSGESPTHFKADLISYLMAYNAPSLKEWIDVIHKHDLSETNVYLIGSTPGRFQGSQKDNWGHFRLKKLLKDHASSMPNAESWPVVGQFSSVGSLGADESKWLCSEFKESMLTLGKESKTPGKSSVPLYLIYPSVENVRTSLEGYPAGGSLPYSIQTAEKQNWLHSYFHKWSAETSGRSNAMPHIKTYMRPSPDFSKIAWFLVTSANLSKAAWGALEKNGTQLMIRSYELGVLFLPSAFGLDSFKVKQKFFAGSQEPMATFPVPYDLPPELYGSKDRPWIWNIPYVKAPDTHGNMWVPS
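Steps: enzyme plus compound, 15 min RT; add biotin/phosphotyrosine-FITC oligonucleotide (15 nM final), react 5 min; add donor/acceptor beads (10 ug/ml final), 10 min; read AlphaScreen. Tdp1 at 1 nM final.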
Giardia kill: Giardia lamblia killing; activity change, % at 7.66 µM, hits read low; AID 540267; 340,000 tested, 0.15% active; Giardia lamblia trophozoite viability; in the data active = activity change below about -80%; inconclusive = between about -30% and that limit;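 note: parasites exposed to compound for two days anaerobically before the ATP read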
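Killing of trophozoites was scored by loss of ATP luminescence after a 48 hrs anaerobic exposure to compounds at 37 deg C, using 100 cells per well.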
DT40 TDP1 no CPT: qHTS for Inhibitors of human tyrosyl-DNA phosphodiesterase 1 (TDP1): qHTS in cells in absence of CPT. DT40 Tdp1-/- hTDP1 cells, no CPT, ATP luminescence, 48 h. Potency, µM (highest dose often 46.2 µM), inactives show at the highest dose activity change, negative = growth inhibition, most hits filed as inhibitors. 420,000 tested, 15% active. AID 686978, 2013; note: potency is the fitted concentration of half-maximal effect; nearly all actives have a fitted effect of over 55% in size
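Cells were dispensed at 400 per well, compounds added by pin tool, plates incubated ≥48 hr at 37 °C, then CellTiter-Glo added for 30 min at room temperature before luminescence reading. Line: DT40 Tdp1-/- complemented with hTDP1; camptothecin omitted.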
The depositor's hits bear a star; ? = inconclusive; . = no result shown; [ ] = another dose, or the depositor's remark. Unless noted, calls come from the whole dose curve; as a rule, active = well fitted curve in the direction sought with a large enough effect; inconclusive = small, poorly fitted or top-dose-only effect, or another doubt; inactive = no such curve, though single readings can be large; an effect the other way counts as inactive or inconclusive. % is set by controls: 0 for no effect and ±100 for the full control effect.

SMILES	IL-1B inflam inh	ELG1 DNA repair	TDP1 cell CPT	TDP1 block	Giardia kill	DT40 TDP1 no CPT
CCOC(=O)c1cc(-c2ccc(OC)cc2)n(CCC(=O)NCc2ccc(OC)cc2)c1C	.	.	?	3%	.	18µM*
COc1ccc(NC(=O)CN(Cc2ccccc2)Cc2ccccc2)cc1S(N)(=O)=O	-13	2%	-20%	4%	15	-15%
CC(=O)c1ccc(NC(=O)CN2C(=O)CCc3ccccc32)cc1	.	.	-14%	8%	.	-25%
CSc1ccccc1C(=O)C1CCCN(S(=O)(=O)c2c(C)noc2C)C1 (stereo not drawn)	4	-10%	?	6%	12	?
COc1cc(C(=O)OCc2cc(=O)oc3c(C)c(C)ccc23)ccc1OC(F)F	13	0%	?	.	-1	?
O=C(Nc1ccc(Br)cc1)c1cccc(N2C(=O)C3C4CCC(C4)C3C2=O)c1 (stereo not drawn)	?	16µM*	?	5%	9	29µM*
CCOC(=O)C1CCCN(C(=O)c2cc(-c3ccncc3)nc3ccccc23)C1 (stereo not drawn)	12	1%	?	.	-5	-19%
CC(=O)c1cccc(S(=O)(=O)NCC(c2ccco2)N2CCCCC2)c1 (stereo not drawn)	13	0.58µM*	?	4%	4	16µM*
O=C(OCc1c(-c2ccccc2)ncc2ccccc12)c1ccc(F)cc1	8	?	?	-3%	-17	16µM*
CCN(CC1CCCN(CCc2cccc(F)c2)C1)C(=O)c1cc2ccccc2o1 (stereo not drawn)	-88*	-1%	26µM*	4%	7	18µM*
CC(C)c1cccc(-c2ccc3c(c2)S(=O)(=O)c2cccc(C(=O)NCc4ccccc4)c2C3=O)c1	18	?	?	1%	-5	23µM*
CCC1(c2ccccc2)NC(=O)N(CC(=O)NNC(=O)COc2ccc(Cl)cc2C)C1=O (stereo not drawn)	-10	4%	2%	1%	11	6%
CCOC(=O)C1(CCCc2ccccc2)CCN(C(=O)CCc2cnn(C)c2)CC1	0	?	?	0%	14	?
Nc1cnn([C@@H]2O[C@H](CO)[C@@H](O)[C@H]2O)c(=O)n1	.	.	.	8%	.	.
C=CCN(c1ccccc1)S(=O)(=O)c1cc(C(=O)NC2=NCCS2)ccc1Cl	3	21µM*	-6%	-8%	-5	-28%
CCC(C)(C)C1CCC2(CC1)NC(=O)N(CC(=O)N(C)Cc1ccc3c(c1)OCCO3)C2=O (stereo not drawn)	-17	12µM*	?	2%	-10	21µM*
Cc1ccc(NC(=O)CSc2nc(N)c3cc4c(nc3n2)CCCC4)cc1	17	9%	16µM*	8%	-1	?
COC(=O)c1ccc(C(NC(=O)OCc2ccccc2)/C(=C/[C@@H](C)C(=O)NCc2nc3ccccc3s2)c2cccnc2)cc1 (stereo partly drawn)	.	.	.	11%	.	.
CCC(C)NC(=O)c1ccccc1NC(=O)C1CCN(S(=O)(=O)Cc2ccccc2)CC1 (stereo not drawn)	.	.	?	3%	.	?
Cc1c(CCC(=O)O)c(=O)oc2c(C)c(OCc3cc4c(cc3Cl)OCO4)ccc12	-13	1%	0%	.	-1	-4%
O=C(C1CCCC1)N1CCC(CC2CC(c3ccc(Cl)cc3)=NO2)(C(=O)NCC2CCCCC2)CC1 (stereo not drawn)	-29	?	-23%	.	-6	-21%
Cc1cc(Cl)ccc1OCc1cc(=O)n2c3c(sc2n1)CCCC3	.	.	0%	1%	.	0%
COc1ccc(CN2C(=O)C(CC(=O)NC3CCCC3)CC(C(=O)N(C(C)C)C(C)C)=C2C)cc1 (stereo not drawn)	16	.	?	.	.	?
Cc1cccc(C(O)c2cnc(C)n2Cc2ccccc2)c1 (stereo not drawn)	19	.	?	.	.	18µM*
O=C(N/N=C/c1cc2c(cc1Cl)OCO2)c1cccc(Br)c1	0	0%	-13%	2%[56.1 µM]	-12	16%
SMILES	IL-1B inflam inh	ELG1 DNA repair	TDP1 cell CPT	TDP1 block	Giardia kill	DT40 TDP1 no CPT
COc1ccc(NC2CCCN(C(=O)CCc3scnc3C)C2)cc1 (stereo not drawn)	-6	-6%	3%	4%	11	6%
CCOC(=O)c1nn(-c2ccccc2C)c(=O)c2c(N)scc12	-8	9%	?	-5%	-8	?
CCCCn1c(N)c(N(CCOC)C(=O)c2c(C)noc2C)c(=O)[nH]c1=O	16	3%	2%	-3%	2	12%
CCOC(=O)c1ccc(N2CCN(c3ccccc3F)CC2)c(NC(=O)Nc2ccccc2)c1	23	?	16µM*	0%	12	16µM*
COc1ccc(-c2nnc(SCc3cc(=O)c4cc(C)cc(C)c4[nH]3)n2C)cc1	.	.	23µM*	8%	.	18µM*
CCN(CC)C(=O)OCc1c(-c2ccccc2)ncc2ccccc12	-26	?	?	3%	-6	23µM*
O=C(Nc1ccc2c(c1)CCC2)c1cccs1	-63*	?	-23%	-3%	-11	-29%
COc1ccc(/C=N/Nc2ncnc3scc(-c4ccccc4)c23)cc1OC	-9	18µM*	?	9%	-8	?
CC(C)NC(=O)Nc1cccc2c1O[C@H](CN(C)S(=O)(=O)c1ccc(F)cc1)[C@@H](C)CN([C@H](C)CO)C2=O	-5	-3%	16µM*	1%	-11	-28%
COc1ccccc1C=NN=C(NN=Cc1ccccc1OC)NN=Cc1ccccc1OC	-82*	.	?	.	-11	?
COc1ccc(CN2C(=O)C(O)(CC(=O)c3c(C)n[nH]c3C)c3ccccc32)cc1OC (stereo not drawn)	0	-19%	?	5%	-14	?
O=C(NCCc1ccc(Cl)cc1)c1nnc(Cc2ccc(F)cc2)o1	.	.	0%	-2%	.	3%
CC(C)C[C@H]1CN=C(Nc2ccccc2)N1CCc1cccc(F)c1	-52*	4%	10µM*	-6%	9	?
COc1ccc2[nH]cc(CCO)c2c1	.	.	1%	15%	.	-14%
Fc1cccc(Nc2nc(N3CCOCC3)nc(N3CCOCC3)n2)c1	?	?	18µM*	.	-5	-26%
Cc1cc(=O)[nH]c2c1cnn2Cc1ccccc1	23	5%	?	7%	-9	-7%
COc1ccc(NC(=O)CC(NCc2ccccn2)C(=O)O)cc1 (stereo not drawn)	15	1%	19%	7%	-13	0%
CC(C)(C)[C@H]1COC(=O)CC/C=C\C[C@H](CC(=O)N(CCO)Cc2ccccc2)C(=O)N1	16	?	?	1%	-6	0%
O=C(NCC(=O)N(Cc1cccs1)C(C(=O)NC1CCCCC1)c1ccco1)c1ccco1 (stereo not drawn)	-5	?	-19%	-1%	-8	-25%
CO/N=C(\C(=O)N[C@@H]1C(=O)N2C(C(=O)O)=C(CSc3nnnn3C)CS[C@H]12)c1csc(N)n1	.	.	-1%	.	.	-24%
